# Data from PubChem BioAssay (NCI).
# Compounds without any hit were thinned out: in the full panel of roughly 83,000, 20% have a hit.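 The endpoint reported here, percent growth, reads 100 for growth as untreated, 0 for no net growth and -100 for all cells dead.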 Unmarked numbers belong to inactive results. Active and inactive are the calls of the source. The calls were made as follows: active = growth percent below 10; inactive = the rest.
# Tests used:
# Assay in all cases: NCI-60 one-dose screen, 48 h (100 = growth as untreated, 0 = no growth, -100 = all killed)
# Settings in all cases: 10 µM unless noted
# NCI-H226 lung = test system: NCI-H226 lung
# NCI-H322M lung = test system: NCI-H322M lung
# HOP-62 NSCLC = test system: HOP-62 NSCLC
# NCI-H460 lung = test system: NCI-H460 lung
# HOP-92 NSCLC = test system: HOP-92 NSCLC
# NCI-H522 lung = test system: NCI-H522 lung
# A549/ATCC NSCLC = test system: A549/ATCC NSCLC
# 786-0 renal = test system: 786-0 renal
# COLO 205 colon = test system: COLO 205 colon
SMILES,growth (NCI-H226 lung),growth (NCI-H322M lung),growth (HOP-62 NSCLC),growth (NCI-H460 lung),growth (HOP-92 NSCLC),growth (NCI-H522 lung),growth (A549/ATCC NSCLC),growth (786-0 renal),growth (COLO 205 colon)
COCCn1cc(-c2csc(-c3c[nH]c4ccc(Br)cc34)n2)c2cccnc21,58%,59.5%,45.4%,20.7%,2.14% (active),-28.3% (active),23.1%,-4.75% (active),24.9%
CC1=C2[C@@H](CC1)[C@]1(C)O[C@@](c3ccccc3)(C[C@H]1OC(=O)CO)[C@H]2OC(=O)/C=C/c1ccccc1,80.8%,101%,100%,85.2%,96.2%,72.3%,74.4%,68.7%,110%
CC/C(Cc1ccccc1)=C(\c1ccc(OCCCN(C)C)cc1)c1ccc(OC(=O)NCc2ccccc2)cc1,86.4%,87.2%,85.7%,7.02% (active),38.6%,95.5%,61.9%,62%,4.67% (active)
C=C(C)[C@@H]1CC[C@]2(C)[C@H](CC=C3[C@@H]4CC(C)(C)CC[C@]4(CO)CC[C@]32C)[C@@]1(C)CCCN,95.9%,54.6%,63.9%,-93.2% (active),42.5%,-40.1% (active),-71% (active),32.6%,-56.8% (active)
COc1ccc(/C=C/C(=O)c2cc3c(N)c(C(=O)Nc4cccc(Cl)c4C)sc3nc2C)cc1,34.8%,33.1%,20.7%,0.238% (active),39.2%,-8.5% (active),17.6%,4.44% (active),-28.9% (active)
Cc1nc2c(c(=O)[nH]1)C(c1ccccc1)c1ccc3ccccc3c1O2 (configuration not stated),62.5%,59.1%,20.2%,20.5%,24.7%,-31.4% (active),40.2%,25%,72.9%
FC(F)(F)Oc1cccc(-c2cnc3ccc(-c4ccncc4)nn23)c1,33.5%,27.4%,,17.6%,17.4%,1.55% (active),11.5%,21.1%,16.1%
O=C(C1=Cc2cc3ccccc3n2Cc2cnnn21)c1ccc(O)cc1,85.1%,89.4%,55.7%,27.8%,84.4%,36.7%,50.7%,81.8%,75.5%
C[C@H](CCCC(=O)NCC#CCN1CCN(C)CC1)[C@H]1CC[C@H]2[C@@H]3CC[C@@H]4CC(=O)CC[C@]4(C)[C@H]3CC[C@]12C,103%,97.7%,96.2%,96%,73.7%,102%,95.7%,97%,95.1%
Clc1ccccc1-c1cnn2cc(-c3ccccc3)cnc12,83.2%,87%,86%,75.3%,82.9%,77.3%,70.5%,76.7%,91.8%
COc1ccc(N2CCC(=S)NC2=S)cc1,86.4%,105%,108%,107%,104%,87.4%,99.8%,103%,108%
C=C1C(=O)O[C@H]2[C@H]1CC/C(COC(=O)/C=C\C(=O)NCc1ccc(Cn3c(=O)sn(CCCl)c3=O)cc1)=C\CC[C@@]1(C)O[C@@H]21,102%,104%,116%,101%,115%,-64.4% (active),111%,83.4%,34.8%
C=CCOC(=O)C1=C(C)N(CC)C(=O)NC1c1c(Cl)n(C)c2ccccc12 (configuration not stated),106%,78.8%,103%,99%,68.1%,,87.6%,95.7%,108%
CCN(CC)CCCN1C(=O)c2c(c(C)c3c(oc4ccc(OC)cc43)c2C)C1=O,32.4%,102%,93.9%,108%,86.7%,93.9%,101%,40.2%,92.2%
O=C(NC(Cc1nnc2n(Cc3ccccc3)c(=O)c3c4c(sc3n12)CCCC4)c1ccccc1)c1ccccc1 (configuration not stated),113%,93.3%,71.1%,94.4%,74.6%,94.8%,90.4%,81%,107%
NS(=O)(=O)c1ccc(-c2cc(-c3nnc(SCC(=O)Nc4ccc(C(=O)/C=C/c5ccc(Cl)cc5)cc4)n3-c3ccccc3)c3ccccc3n2)cc1,96.6%,89.3%,100%,97.7%,93.1%,89.9%,95%,73.4%,103%
COc1ccc2[nH]cc(-c3nc(-c4c[nH]c5c(Cl)nccc45)cs3)c2c1,40.3%,72.2%,61.2%,-3.62% (active),56.2%,25.8%,28.6%,9.87% (active),42.2%
CC1=C(C(=O)Nc2ccccc2)C(c2ccc3c(c2)OCO3)NC(=S)N1 (configuration not stated),96.7%,107%,121%,113%,112%,87.9%,108%,101%,117%

SMILES,growth (NCI-H226 lung),growth (NCI-H322M lung),growth (HOP-62 NSCLC),growth (NCI-H460 lung),growth (HOP-92 NSCLC),growth (NCI-H522 lung),growth (A549/ATCC NSCLC),growth (786-0 renal),growth (COLO 205 colon)
CN1CCN(Cc2ccc(NC(=O)c3cncc(C#Cc4cnc(N)c5ncccc45)c3)cc2C(F)(F)F)CC1,7.14% (active),25.1%,-5.02% (active),-35.5% (active),7.16% (active),9.75% (active),10.6%,-82.3% (active),-55.2% (active)
O=C1c2cccc3cccc(c23)C(=O)N1C/C=C/c1ccc2c3c(cccc13)C(=O)N(CCO)C2=O,58.3%,62.9%,70.6%,72.6%,2.53% (active),,81.2%,84.4%,68.3%
C=C1CC[C@@H]2[C@](C)(COC(C)=O)[C@H](OC(C)=O)CC[C@@]2(C)[C@@H]1CC(Nc1ccc(S(=O)(=O)NC(C)=O)cc1)C1=CCOC1=O (some centres not stated),-52.3% (active),35.3%,82%,5.29% (active),21%,-63.2% (active),27.9%,-66% (active),-32.7% (active)
CC(=C(c1ccc(OCCN2CCCCC2)cc1)c1ccc(OCCN2CCCCC2)cc1)c1ccc(Cl)cc1,-73.4% (active),-97.2% (active),-82% (active),-82.4% (active),-82.9% (active),-76.9% (active),-81.7% (active),-90.9% (active),-68.2% (active)
CCCCCCCCCCCCCCCCCC1=NC(C)(C)CN1CC(C)O (configuration not stated),102%,71.4%,85.2%,4.24% (active),43.6%,25.8%,19.1%,83.9%,34%
Cc1ccc(-c2csc(NC(=O)c3ccccc3CN3C(=O)c4ccccc4C3=O)n2)cc1,92%,95.1%,99.1%,109%,89.6%,82.1%,86.4%,95.8%,103%
CCN(CC)CCN1C(=O)c2cccc3c(/C=C/CN4C(=O)c5cccc6cccc(c56)C4=O)ccc(c23)C1=O,92.7%,97.4%,89.5%,98.7%,88.1%,97.9%,98.8%,-9.45% (active),80.7%
O=C(/C=C(O)/C=C/c1cccc2[nH]ccc12)/C=C/c1cccc2[nH]ccc12,99.5%,98.9%,76.4%,98.3%,62.1%,34%,87.5%,86%,55.8%
COc1ccc(/C=C(/c2ccccc2)[N+](=O)[O-])c(OC)c1,59.9%,46.1%,4.17% (active),2.72% (active),-25.4% (active),-13.2% (active),7.88% (active),-66.1% (active),-26.9% (active)
CNC(=O)c1cc(Oc2cccc3nc(NC(=O)Nc4cc(C(F)(F)F)ccc4Cl)ccc23)ccn1,99.1%,101%,95.2%,101%,115%,94%,90%,68.8%,67.5%
N#Cc1cccc(C2C3=C(COC3=O)N(CCO)c3cc4c(cc32)OCO4)c1 (configuration not stated),74.9%,49.3%,32.2%,14.8%,42.4%,17%,39.5%,24.9%,8.4% (active)
Cc1ccc(/C=C/C(=O)c2ccc(-n3cc(CN4CCN(c5cc6c(cc5F)c(=O)c(C(=O)O)cn6C5CC5)CC4)nn3)cc2)cc1,84.6%,94.3%,81.3%,89.7%,76.2%,88.6%,93.5%,64.9%,101%
Cc1ccc(/C=C/C(=O)c2cccc(OCCCOc3cccc(C(=O)/C=C/c4ccc(C)cc4)c3)c2)cc1,77.5%,85.1%,102%,75.9%,92.5%,,81.2%,57.9%,90.9%
Oc1c(CN2CCCC2)cc(CSCc2ccccc2)c2cccnc12,-4.43% (active),-0.478% (active),4.78% (active),2.01% (active),14.5%,12.9%,9.29% (active),6.65% (active),51%
Ic1ccccc1I,90.5%,126%,90.3%,104%,90.2%,100%,98.5%,92%,127%
C=C(CNCCO)[C@@H]1CC[C@]2(CO)CC[C@]3(C)[C@H](CC[C@@H]4[C@@]5(C)CCC(N)C(C)(C)[C@@H]5CC[C@]43C)[C@@H]12 (some centres not stated),88%,80.2%,71.4%,-26.8% (active),54.5%,0.745% (active),36.2%,11%,-74.7% (active)
CCOC(=O)C(Cc1ccc(OC)cc1)C(=O)OCC,65.9%,36.3%,,30.4%,-1.28% (active),,51.7%,39.3%,71.6%
Oc1ccc(/C=C/c2ccc(O)cc2)cc1,90.8%,58.5%,71.4%,34.5%,73.2%,,60.7%,24.3%,134%
